PubChem BioAssay AID2108 (National Center for Advancing Translational Sciences (NCATS), 2009)
Results filed as inconclusive are left out. The source made the active and inactive calls. Calls follow the shape of the dose curve; as a rule, active = well fitted curve in the direction sought with a large enough effect; inconclusive = small, poorly fitted or top-dose-only effect, or effect the other way, or another doubt; inactive = no such curve, though single readings can be large or run the other way.

These compounds were tested against Alpha-galactosidase A (Homo sapiens) (UniProt P06280) (assay: Confirmation of Inhibitors of Human alpha-Galactosidase Using Spleen Homogenate). Details: alpha-galactosidase enzyme activity; series mostly up to 56.2 µM.
Alpha-galactosidase A (Homo sapiens), sequence (P06280 32-429 limits assumed): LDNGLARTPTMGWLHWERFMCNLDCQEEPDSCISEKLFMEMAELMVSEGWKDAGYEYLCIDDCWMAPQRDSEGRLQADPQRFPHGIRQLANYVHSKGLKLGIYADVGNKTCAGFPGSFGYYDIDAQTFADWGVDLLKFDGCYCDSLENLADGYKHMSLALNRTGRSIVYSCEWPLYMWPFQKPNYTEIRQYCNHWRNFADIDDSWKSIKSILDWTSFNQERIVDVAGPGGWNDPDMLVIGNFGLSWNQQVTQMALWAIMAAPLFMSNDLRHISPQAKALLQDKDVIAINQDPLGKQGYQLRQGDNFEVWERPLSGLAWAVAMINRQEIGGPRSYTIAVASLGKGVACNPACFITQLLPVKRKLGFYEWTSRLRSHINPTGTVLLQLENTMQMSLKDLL
Outline: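 Human spleen homogenate (1 ug) with 1 mM 4-methylumbelliferyl-alpha-D-galactopyranoside in citrate-phosphate pH 5.0, 0.01% Tween-20, 37C 40 min; compounds 0.5 nM–58 uM final. Stopped at pH 10, fluorescence Ex 365/Em 440; AC50 from Hill fits.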
For `CC(C)C[C@H](NC(=O)c1nc[nH]c1C(=O)N[C@@H](CC(C)C)C(=O)OC(C)(C)C)C(=O)OCc1ccccc1`, the outcome was “inactive”. `CC1CCc2nc(-c3cc4ccc(O)cc4oc3=O)sc2C1` (configuration not stated) was tested, and the outcome was “inactive”. With `O=NOc1ccc(/C=C/c2nccc3c2[nH]c2ccccc23)cc1` the outcome was “inactive”. With `COc1ccc(C(=O)N2CCn3c(C)ccc3C2C)cc1` (configuration not stated) the outcome was “inactive”. With `Nc1c(NCCN2CCOCC2)c2ccccc2oc1=O` the outcome was “inactive”. For `Cc1cccn2c(=O)c3cc(C#N)c(=NC(=O)c4cccs4)n(CCCOC(C)C)c3nc12`, the outcome was “inactive”. With `C=CCN1CCc2c(cc(O)c(O)c2Cl)C(c2ccccc2)C1` (configuration not stated) the outcome was “inactive”. `O=C(O)Cn1nnnc1SCC(=O)Nc1ccc(OC(F)(F)F)cc1` was tested, and the outcome was “inactive”. For `CCOC(=O)c1c(-c2ccc(-c3ccccc3)cc2)csc1NC(=O)CCN1CCOCC1`, the outcome was “inactive”. With `O=C(Nc1ccccc1)C1CCN(S(=O)(=O)c2ccccc2)CC1` the outcome was “inactive”. In the case of `COc1ccc(S(=O)(=O)N2CCN(C(=O)COc3ccc4c(C)cc(=O)oc4c3)CC2)cc1`, the outcome is reported as “inactive”. For `CCc1cc(-c2n[nH]c(C)c2-c2nc3ccccc3n2C)c(O)c(CN2CCN(C)CC2)c1O`, the outcome was “inactive”. In the case of `CN1CCN(S(=O)(=O)c2ccccc2)CC1`, the outcome is reported as “inactive”. `Cc1ccc(C2NC(=O)c3c(sc4c3CCN(C)C4)N2)s1` (configuration not stated) was tested, and the outcome was “inactive”. `N#CCCN1CCN(S(=O)(=O)c2ccc(S(=O)(=O)N3CCOCC3)cc2)CC1` was tested, and the outcome was “inactive”. With `CC1CC(C)CN(CC(=O)N2c3ccccc3CCc3ccccc32)C1` (configuration not stated) the outcome was “inactive”. For `Cc1noc(C)c1S(=O)(=O)N(CC(=O)N1CCc2ccccc21)c1ccc(C(C)C)cc1`, the outcome was “inactive”.
